One assay concerns PPARg:RXRa 90nM:30nM, anti-RXR (NR concentration 90 nM, RXRa partner concentration 30 nM). Briefly: PBM binding z-score (relative to random genomic background probes); higher = stronger binding; sequences stand for … in GC…GCGATTGACAGCGTAGAATGAAGG
An outline of the steps:
(§1)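 Random background probes are the reference for binding z-scores. These scores derive from regression-normalized fluorescence on custom Agilent 4×180K protein-binding microarrays incubated 1 h with ligand-free nuclear receptor dimers. Binding was detected with antibodies against each partner (one per run).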
In turn, CGAACGAGGTCATTGACAGGACAGTGAATAGTAA gave a PBM binding z-score of 6.21.

TCTAGTTGGTCACGGAGGGCACACACGACGGGTA returned a PBM binding z-score of 2.39.

Sequence AGAATGAGGTCATTAAGATCAGGGAATTGCGGTC gave a PBM binding z-score of 5.83.

As for CGCACTAGGTCATCCAGGACAGTGAATACATTGA, the PBM binding z-score is 5.62.

For TAGCCTAGGTCATGCGGCCCAGTATAGTGTCGGC, the PBM binding z-score worked out at 1.04.

In the case of GATACAGGGTCAGCTACAGGCCAGAGTATGGAAA, the PBM binding z-score was 2.17.

ATCGAAAGGTCGACGCGGTGAGTATACACCGTTT came in with a PBM binding z-score of 1.8.

As to CCTGCTAGGTCATGGTCAGCGAATCTACAGTATG, the PBM binding z-score is 1.77.

The sequence GCTGCTAGGTCAACTGATGGTCACCTAAAGCTCG yielded a PBM binding z-score of 2.56.

CCGACTGGGGCAAGGTCACCATAACGCACAGCCA came in with a PBM binding z-score of 3.78.

On to TCTCGGAGGACACCAAAGGTCAGAGCTCGACATC, for which the PBM binding z-score was 3.22.

AGTCAAAGTGCATCTAGGTAACGTAAGATATGCT came in with a PBM binding z-score of 1.47.

CCTACTGGGCCAAAAAGTTCATTGATGCCGATAA yielded a PBM binding z-score of 1.05.

Sequence ATTTGTAGGTTACATCCGGGTCATTCAGGCTATG yielded a PBM binding z-score of 3.26.

Sequence CGAACTAGGTCACCCAGGACAGTGAATACATTGA displayed a PBM binding z-score of 6.12.

As to CGTCCGAGGTCATAGGAGGTCAGTGAAGACAGAT, the PBM binding z-score turned out to be 5.53.

CCTAGTTGTTCAGGAGGTCACACACCGGATATGA: the PBM binding z-score was found to be 1.87.

In the case of CGAACTACGTCATCCAGGACAGTGAATACATTGA, the PBM binding z-score was -0.145.

With AATAAAGGGTCATCGTAGGCCAGAGTACGCACAG, the PBM binding z-score is 5.44.

Turning to CGTCAAAGTCCAAGGTAACGTAACAGAAAGCAGC, the PBM binding z-score worked out at 0.303.

TAGCCTAGGTCATACAGGGGCCAGTATAGAAAGC gave a PBM binding z-score of 1.62.

Turning to CGAACAAGGTCATTGACAGGACAGTGAATAGTAA, the PBM binding z-score was 4.75.

The sequence ATATGTAGGTTAGCTGGGGTCATTCACACTAGGC showed a PBM binding z-score of 4.69.

With CGTCCAAGGACAATGCTAGGTCAGTGAAAGCATT, the PBM binding z-score is -0.31.

CGAACGAGGTCATGAGTTGATAGCAAATGCCGAT showed a PBM binding z-score of 5.98.

AGAATGAGGTCAAGATCAGGGAAACAGAATACAT gave a PBM binding z-score of 6.74.

With CGTCCAAGGTTAAGGTCAGTGAAAGAGACTCGAA, the PBM binding z-score was found to be 1.49.

In the case of CATACAGGGTCGGCTAGGCCAGAGTAGGGACGGC, the PBM binding z-score is -0.513.

For CCTACTGGGCCAAAGAGGTCATTGATGCCGATAA, the PBM binding z-score was found to be 3.75.

As for ATATGTAGGTTAGGGTCAGTCAGAAAGTAGGGAA, the PBM binding z-score is 4.97.

For AGTCAAAGTTTATCTAGGTAACGTAAGATATGCT, the PBM binding z-score was 1.95.

Sequence TAGCCTAGGTCATGCGGGACAGTATAGTGTCGGC yielded a PBM binding z-score of 1.17.

ACTTAAGGGTCAACGAGGTTATAGCACGCGTATA gave a PBM binding z-score of 5.51.

TAGCCTAGTTCATTCAGGGGCCAGTATAGAAAGC showed a PBM binding z-score of 0.0192.

In turn, CGAACAAGGTCATCCAGGACAGTGAATACATTGA yielded a PBM binding z-score of 5.1.

For the sequence CGTCCGAGGTCAAGGTCAGTGAAAGAGACTCGAA, the PBM binding z-score amounted to 6.47.

As for TAGCCGAGGTCATTCAGGGGCCAGTATAGAAAGC, the PBM binding z-score amounted to 4.55.

CCTACTCGGCCAAAAAGGTCATTGATGCCGATAA: the PBM binding z-score came to 2.27.

On to CCTTACGGGTCCCTCCAGGTTATAGCATCGGAGT, for which the PBM binding z-score is -0.697.

AACGAAAGGTCGAAGGTGAGTATACCCACCCGAA came in with a PBM binding z-score of 3.92.

A further assay relates to PPARg:RXRa DBDmut IVT, anti-RXR (DBD mutation: RXRa K156A/R161A, NR concentration 270 nM, RXRa partner concentration 90 nM). The description is as above. The essentials: as §1
For the sequence CGAACGAGGTCATTGACAGGACAGTGAATAGTAA, the PBM binding z-score worked out at 5.35.

In turn, TCTAGTTGGTCACGGAGGGCACACACGACGGGTA yielded a PBM binding z-score of 2.05.

As to AGAATGAGGTCATTAAGATCAGGGAATTGCGGTC, the PBM binding z-score was 6.03.

CGCACTAGGTCATCCAGGACAGTGAATACATTGA returned a PBM binding z-score of 7.71.

Sequence TAGCCTAGGTCATGCGGCCCAGTATAGTGTCGGC yielded a PBM binding z-score of 1.17.

Sequence GATACAGGGTCAGCTACAGGCCAGAGTATGGAAA had a PBM binding z-score of 1.22.

As for ATCGAAAGGTCGACGCGGTGAGTATACACCGTTT, the PBM binding z-score is -0.0451.

Consider CCTGCTAGGTCATGGTCAGCGAATCTACAGTATG, for which the PBM binding z-score is 4.64.

In the case of GCTGCTAGGTCAACTGATGGTCACCTAAAGCTCG, the PBM binding z-score is 5.16.

On to CCGACTGGGGCAAGGTCACCATAACGCACAGCCA, for which the PBM binding z-score worked out at 3.03.

As to TCTCGGAGGACACCAAAGGTCAGAGCTCGACATC, the PBM binding z-score turned out to be 1.47.

Sequence AGTCAAAGTGCATCTAGGTAACGTAAGATATGCT showed a PBM binding z-score of 0.592.

Take CCTACTGGGCCAAAAAGTTCATTGATGCCGATAA: the PBM binding z-score turned out to be 3.74.

ATTTGTAGGTTACATCCGGGTCATTCAGGCTATG: the PBM binding z-score was determined as 6.92.

For the sequence CGAACTAGGTCACCCAGGACAGTGAATACATTGA, the PBM binding z-score came to 8.48.

CGTCCGAGGTCATAGGAGGTCAGTGAAGACAGAT had a PBM binding z-score of 3.62.

As for CCTAGTTGTTCAGGAGGTCACACACCGGATATGA, the PBM binding z-score was 0.958.

For the sequence CGAACTACGTCATCCAGGACAGTGAATACATTGA, the PBM binding z-score is 0.257.

For AATAAAGGGTCATCGTAGGCCAGAGTACGCACAG, the PBM binding z-score worked out at 3.16.

As for CGTCAAAGTCCAAGGTAACGTAACAGAAAGCAGC, the PBM binding z-score turned out to be 0.295.

In the case of TAGCCTAGGTCATACAGGGGCCAGTATAGAAAGC, the PBM binding z-score worked out at 1.94.

Sequence CGAACAAGGTCATTGACAGGACAGTGAATAGTAA yielded a PBM binding z-score of 4.08.

The sequence ATATGTAGGTTAGCTGGGGTCATTCACACTAGGC came in with a PBM binding z-score of 6.87.

Consider CGTCCAAGGACAATGCTAGGTCAGTGAAAGCATT, for which the PBM binding z-score is 0.442.

In turn, CGAACGAGGTCATGAGTTGATAGCAAATGCCGAT returned a PBM binding z-score of 5.48.

For AGAATGAGGTCAAGATCAGGGAAACAGAATACAT, the PBM binding z-score turned out to be 5.82.

Turning to CGTCCAAGGTTAAGGTCAGTGAAAGAGACTCGAA, the PBM binding z-score came to 1.47.

On to CATACAGGGTCGGCTAGGCCAGAGTAGGGACGGC, for which the PBM binding z-score is -0.787.

Take CCTACTGGGCCAAAGAGGTCATTGATGCCGATAA: the PBM binding z-score is 4.23.

ATATGTAGGTTAGGGTCAGTCAGAAAGTAGGGAA had a PBM binding z-score of 6.27.

AGTCAAAGTTTATCTAGGTAACGTAAGATATGCT had a PBM binding z-score of 2.68.

On to TAGCCTAGGTCATGCGGGACAGTATAGTGTCGGC, for which the PBM binding z-score was 1.71.

ACTTAAGGGTCAACGAGGTTATAGCACGCGTATA registered a PBM binding z-score of 3.78.

On to TAGCCTAGTTCATTCAGGGGCCAGTATAGAAAGC, for which the PBM binding z-score was determined as 1.65.

For CGAACAAGGTCATCCAGGACAGTGAATACATTGA, the PBM binding z-score amounted to 4.74.

On to CGTCCGAGGTCAAGGTCAGTGAAAGAGACTCGAA, for which the PBM binding z-score is 4.18.

TAGCCGAGGTCATTCAGGGGCCAGTATAGAAAGC displayed a PBM binding z-score of 1.75.

CCTACTCGGCCAAAAAGGTCATTGATGCCGATAA gave a PBM binding z-score of 1.1.

On to CCTTACGGGTCCCTCCAGGTTATAGCATCGGAGT, for which the PBM binding z-score was -1.14.

The sequence AACGAAAGGTCGAAGGTGAGTATACCCACCCGAA had a PBM binding z-score of 0.349.
